Data as given in PubChem BioAssay AID1159580 (chemical genetic matrix, 2015).
“And” between values parts separate entries of the source, which are not always exact repeats. Identical values can stand only once. Screen size: about 5,500 compounds; about 2,000 (36%) were called active. Another 18% or so got no clear call; they are omitted. No stated cut-off is given here; in the data, active means normalized growth mostly below about 0.91 (no sharp cut-off); inconclusive means no clear call, values can overlap the other calls; inactive means mostly above about 0.92. The list shows a part of the results.

Experiment: chemical genetic growth profiling, strain panel (AID 1159580);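 further: tested at 20 µM; growth read once vehicle control cultures reached saturation at 30 °C; 1 = growth at the plate median or of vehicle wells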
Conditions: S. cerevisiae deletion strains, growth OD

Measured: normalized growth

CC(C)[C@@H]1CC[C@@H](C)C[C@H]1OC(=O)c1ccccc1
inactive: locus YAL013W, strain DEP1, stronger effect = lower value 1.01 | locus YAL021C, strain ccr4, stronger effect = lower value 1.01 | locus YAL026C, strain drs2, stronger effect = lower value 1.01 | locus YAL030W, strain snc1, stronger effect = lower value 1.01 | locus YBL061C, strain skt5, stronger effect = lower value 1.01 | locus YBR009C, strain hhf1, stronger effect = lower value 0.999 | locus YBR021W, strain FUR4, stronger effect = lower value 0.997 | locus YBR023C, strain chs3, stronger effect = lower value 1.01 | locus YBR171W, strain sec66, stronger effect = lower value 1 | locus YBR229C, strain ROT2, stronger effect = lower value 1.01 | locus YBR231C, strain swc5, stronger effect = lower value 1.02 | locus YBR279W, strain paf1, stronger effect = lower value 1.01 | locus YCL011C, strain gbp2, stronger effect = lower value 1 | locus YCL016C, strain dcc1, stronger effect = lower value 1.01 | locus YCL029C, strain bik1, stronger effect = lower value 0.99 | locus YCL061C, strain MRC1, stronger effect = lower value 1 | locus YCL069W, strain vba3, stronger effect = lower value 1 | locus YCR088W, strain abp1, stronger effect = lower value 1 | locus YDL005C, strain med2, stronger effect = lower value 0.991 | locus YDL035C, strain GPR1, stronger effect = lower value 0.988 | locus YDL040C, strain nat1, stronger effect = lower value 0.993 | locus YDL074C, strain BRE1, stronger effect = lower value 0.995 | locus YDL101C, strain DUN1, stronger effect = lower value 0.999 | locus YDL134C, strain PPH21, stronger effect = lower value 0.962 | locus YDL185W, strain tfp1, stronger effect = lower value 0.997 | locus YDL192W, strain arf1, stronger effect = lower value 0.929 | locus YDR001C, strain nth1, stronger effect = lower value 0.994 | locus YDR069C, strain doa4, stronger effect = lower value 0.999 | locus YDR101C, strain arx1, stronger effect = lower value 0.978 | locus YDR137W, strain rgp1, stronger effect = lower value 0.942 | locus YDR150W, strain NUM1, stronger effect = lower value 1.04 | locus YDR159W, strain sac3, stronger effect = lower value 1.02 | locus YDR162C, strain NBP2, stronger effect = lower value 0.91 | locus YDR195W, strain ref2 0.975 | locus YDR297W, strain sur2, stronger effect = lower value 1.01 | locus YDR318W, strain mcm21, stronger effect = lower value 0.992 | locus YDR334W, strain swr1, stronger effect = lower value 1 | locus YDR335W, strain msn5, stronger effect = lower value 1.01 | locus YDR388W, stronger effect = lower value 0.999 | locus YDR392W, strain spt3, stronger effect = lower value 0.997 | locus YDR502C, strain sam2, stronger effect = lower value 0.995 | locus YEL003W, strain gim4, stronger effect = lower value 1.02 | locus YEL037C, strain rad23, stronger effect = lower value 1.01 | locus YEL061C, strain CIN8 (second series), stronger effect = lower value 1.01 | locus YEL061C, strain CIN8, stronger effect = lower value 1.03 | locus YER015W, strain faa2, stronger effect = lower value 1.01 | locus YER016W, strain bim1, stronger effect = lower value 0.999 | locus YER110C, stronger effect = lower value 1 | locus YER111C, strain swi4, stronger effect = lower value 1.01 | locus YER155C, strain BEM2 (second series), stronger effect = lower value 1.02 | locus YER155C, strain BEM2, stronger effect = lower value 1.01 | locus YER167W, strain BCK2, stronger effect = lower value 1.01 | locus YFR010W, strain ubp6, stronger effect = lower value 1.01 | locus YGL078C, strain dbp3, stronger effect = lower value 0.971 | locus YGL086W, strain mad1, stronger effect = lower value 0.999 | locus YGL167C, strain pmr1, stronger effect = lower value 1 | locus YGL173C, strain kem1, stronger effect = lower value 1.02 | locus YGL227W, strain vid30, stronger effect = lower value 1 | locus YGL240W, strain doc1, stronger effect = lower value 1.03 | locus YGL248W, strain PDE1, stronger effect = lower value 0.94 | locus YGL253W, strain hxk2, stronger effect = lower value 1.01 | locus YGR135W, strain pre9, stronger effect = lower value 0.974 | locus YGR252W, strain gcn5, stronger effect = lower value 0.959 | locus YHR013C, strain ard1, stronger effect = lower value 1.06 | locus YHR027C, strain rpn1, stronger effect = lower value 1 | locus YHR030C, strain SLT2, stronger effect = lower value 1.02 and 1.01 | locus YHR079C, strain IRE1 (second series), stronger effect = lower value 0.997 | locus YHR079C, strain IRE1, stronger effect = lower value 1.01 | locus YHR094C, strain hxt1, stronger effect = lower value 1 | locus YHR129C, strain ARP1, stronger effect = lower value 1.01 | locus YHR142W, strain chs7, stronger effect = lower value 0.976 | locus YHR200W, strain rpn10, stronger effect = lower value 1.02 | locus YIL066C, strain RNR3, stronger effect = lower value 1.01 | locus YIL073C, strain SPO22, stronger effect = lower value 0.881 | locus YIL125W, strain kgd1, stronger effect = lower value 0.99 | locus YIR030C, strain dcg1, stronger effect = lower value 0.996 | locus YJL092W, strain hpr5, stronger effect = lower value 1 | locus YJL095W, strain BCK1 (second series), stronger effect = lower value 1.01 | locus YJL095W, strain BCK1, stronger effect = lower value 0.992 and 1.02 | locus YJL115W, strain asf1, stronger effect = lower value 1 | locus YJL129C, strain trk1, stronger effect = lower value 0.994 | locus YJL134W, strain LCB3, stronger effect = lower value 1.02 | locus YJL154C, strain vps35, stronger effect = lower value 0.993 | locus YJL164C, strain tpk1, stronger effect = lower value 0.997 | locus YJL166W, strain qcr8, stronger effect = lower value 0.984 | locus YJL168C, strain set2, stronger effect = lower value 0.986 | locus YJL187C, strain SWE1 (second series), stronger effect = lower value 1 | locus YJL187C, strain SWE1, stronger effect = lower value 1.01 | locus YJR043C, strain POL32, stronger effect = lower value 1.03 | locus YJR066W, strain TOR1, stronger effect = lower value 0.951 | locus YKL009W, strain mrt4, stronger effect = lower value 0.985 | locus YKL068W, stronger effect = lower value 1.01 | locus YKL085W, strain MDH1 (second series), stronger effect = lower value 1.01 | locus YKL085W, strain MDH1, stronger effect = lower value 1.01 | locus YKL160W, strain elf1, stronger effect = lower value 0.998 | locus YKR001C, strain vps1, stronger effect = lower value 0.91 | locus YKR026C, strain gcn3, stronger effect = lower value 0.977 | locus YKR091W, strain srl3, stronger effect = lower value 0.995 | locus YLL001W, strain dnm1, stronger effect = lower value 0.993 | locus YLL026W, stronger effect = lower value 1 | locus YLL041C, strain sdh2, stronger effect = lower value 0.996 | locus YLR027C, strain aat2, stronger effect = lower value 1 | locus YLR039C, strain RIC1, stronger effect = lower value 0.922 | locus YLR058C, strain SHM2, stronger effect = lower value 1.01 | locus YLR102C, strain apc9, stronger effect = lower value 1 | locus YLR113W, strain HOG1, stronger effect = lower value 1.02 | locus YLR221C, strain rsa3, stronger effect = lower value 0.997 | locus YLR258W, strain gsy2, stronger effect = lower value 1 | locus YLR262C, strain YPT6 (second series), stronger effect = lower value 0.973 | locus YLR262C, strain YPT6, stronger effect = lower value 0.981 | locus YLR268W, strain sec22, stronger effect = lower value 0.997 | locus YLR320W, strain mms22, stronger effect = lower value 1.01 | locus YLR330W, strain CHS5, stronger effect = lower value 1.02 | locus YLR342W, strain FKS1 (second series), stronger effect = lower value 1.06 | locus YLR342W, strain FKS1, stronger effect = lower value 1.01 | locus YLR357W, strain rsc2, stronger effect = lower value 1.01 | locus YLR370C, strain arc18, stronger effect = lower value 1.01 | locus YLR371W, strain rom2, stronger effect = lower value 1 | locus YLR384C, strain iki3, stronger effect = lower value 1.03 | locus YLR418C, strain cdc73, stronger effect = lower value 1 | locus YML016C, strain PPZ1, stronger effect = lower value 1.01 | locus YML032C, strain rad52, stronger effect = lower value 1.01 | locus YML120C, strain ndi1, stronger effect = lower value 1.02 | locus YML124C, strain tub3, stronger effect = lower value 0.999 | locus YMR058W, strain fet3, stronger effect = lower value 1.02 | locus YMR078C, strain ctf18, stronger effect = lower value 1 | locus YMR125W, strain sto1, stronger effect = lower value 0.992 | locus YMR129W, stronger effect = lower value 0.999 | locus YMR205C, strain PFK2, stronger effect = lower value 1.04 | locus YMR223W, strain ubp8, stronger effect = lower value 0.995 | locus YMR231W, strain pep5, stronger effect = lower value 1 | locus YMR307W, strain GAS1, stronger effect = lower value 0.948 | locus YNL067W, strain RPL9B, stronger effect = lower value 1 | locus YNL071W, strain lat1, stronger effect = lower value 1 | locus YNL153C, strain GIM3, stronger effect = lower value 1.02 | locus YNL183C, strain NPR1, stronger effect = lower value 0.946 | locus YNL209W, strain ssb2, stronger effect = lower value 1 | locus YNL233W, strain BNI4, stronger effect = lower value 1 | locus YNL248C, strain rpa49, stronger effect = lower value 0.986 | locus YNL250W, strain rad50, stronger effect = lower value 1.02 | locus YNL271C, strain bni1, stronger effect = lower value 0.993 | locus YNL298W, strain CLA4, stronger effect = lower value 0.992 | locus YNL307C, strain MCK1, stronger effect = lower value 1.01 | locus YNL322C, strain KRE1 (second series), stronger effect = lower value 1.01 | locus YNL322C, strain KRE1, stronger effect = lower value 1.01 | locus YNR049C, strain mso1, stronger effect = lower value 1 | locus YNR052C, strain pop2, stronger effect = lower value 0.989 | locus YOL012C, strain htz1 1.15 | locus YOL147C, strain pex11, stronger effect = lower value 1 | locus YOR001W, strain rrp6, stronger effect = lower value 0.999 | locus YOR061W, strain CKA2, stronger effect = lower value 1.01 | locus YOR069W, strain VPS5, stronger effect = lower value 1.01 | locus YOR070C, strain gyp1, stronger effect = lower value 1.01 | locus YOR080W, strain dia2, stronger effect = lower value 1.01 | locus YOR083W, strain WHI5, stronger effect = lower value 1 | locus YOR106W, strain vam3, stronger effect = lower value 0.949 | locus YOR136W, strain idh2, stronger effect = lower value 0.996 | locus YOR144C, strain elg1, stronger effect = lower value 1 | locus YOR184W, strain ser1, stronger effect = lower value 0.921 | locus YOR231W, strain MKK1, stronger effect = lower value 1.02 | locus YOR265W, strain rbl2, stronger effect = lower value 0.997 | locus YOR270C, strain vph1, stronger effect = lower value 1.01 | locus YOR290C, strain snf2, stronger effect = lower value 0.979 | locus YOR316C, strain cot1, stronger effect = lower value 1 | locus YPL051W, strain arl3, stronger effect = lower value 1 | locus YPL078C, strain atp4, stronger effect = lower value 0.999 | locus YPL106C, strain sse1, stronger effect = lower value 1.02 | locus YPL240C, strain hsp82, stronger effect = lower value 1 | locus YPL241C, strain CIN2, stronger effect = lower value 1.02 | locus YPL256C, strain CLN2, stronger effect = lower value 1.02 | locus YPR119W, strain clb2, stronger effect = lower value 0.993 | locus YPR141C, strain kar3, stronger effect = lower value 1.01 | locus YPR163C, strain tif3, stronger effect = lower value 1 | locus YPR167C, strain met16, stronger effect = lower value 0.993 | strain wtn01, stronger effect = lower value 1
